{
  "source": "PubChem BioAssay AID651815",
  "about": "(National Center for Advancing Translational Sciences (NCATS), 2012)",
  "note": "Out of some 2,100 compounds screened, about 1,100 (52%) were called active. Not shown: some 29% with an inconclusive outcome. Calls come from the whole dose curve; as a rule, active = well fitted inhibition curve with a large enough effect; inconclusive = small, poorly fitted or top-dose-only effect; inactive = no such curve, though single readings can be large or run the other way. The set was probably picked from earlier hits. This is one part of the list. Potency is the fitted concentration of half-maximal effect.",
  "data": [
    {"biological_target": "DNA dC->dU-editing enzyme APOBEC-3F (Homo sapiens) (UniProt Q8IUX4)", "sequence (Q8IUX4 whole entry, looked up)": "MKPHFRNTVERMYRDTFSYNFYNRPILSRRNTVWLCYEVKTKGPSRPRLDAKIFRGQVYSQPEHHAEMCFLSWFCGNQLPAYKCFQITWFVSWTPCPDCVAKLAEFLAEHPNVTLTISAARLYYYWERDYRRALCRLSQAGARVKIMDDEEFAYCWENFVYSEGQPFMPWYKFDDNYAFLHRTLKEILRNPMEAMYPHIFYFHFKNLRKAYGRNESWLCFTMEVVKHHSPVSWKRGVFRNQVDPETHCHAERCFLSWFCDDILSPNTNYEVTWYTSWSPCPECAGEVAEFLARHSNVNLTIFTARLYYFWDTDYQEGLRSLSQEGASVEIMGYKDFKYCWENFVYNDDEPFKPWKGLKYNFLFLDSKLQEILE", "test": "qHTS for inhibitors of Vif-A3F interactions: Cherry picks counterscreen; note: nearly all actives have a fitted effect of over 65% in size", "conditions": "HeLa A3F-eYFP/Vif cells, eYFP fluorescence, 24 h; series mostly up to 46.1 µM", "text": "The recent discovery and characterization of host restriction factors, which provide a potent defense to invading retroviruses, has provided new targets for antiviral drug development. APOBEC3G (A3G) and APOBEC3F (A3F) are potent cytidine deaminases that block HIV-1 replication; HIV-1 expresses the Vif protein, which counteracts A3G and A3F by binding to them and inducing their proteasomal degradation. The Vif-A3G and Vif-A3F interactions provide two potential targets for development of small molecules which can interfere with the ability of Vif to degrade A3G or A3F. […] To identify inhibitors that can interfere with Vif mediated degradation of A3G and A3F, we have developed Hela cell lines that stably express A3G or A3F tagged with eYFP at the C-terminal end (A3G-eYFP or A3F-eYFP, respectively) and Vif. In the absence of an inhibitor, Vif induces degradation of A3G-eYFP and A3F-eYFP, and the cells are not fluorescent. In the presence of an inhibitor, it is expected that Vif will be unable to degrade A3G-eYFP and/or A3F-eYFP, resulting in an increase in yellow fluorescence. In this counterscreen assay, Vif A3F was screened against the cherry picks ordered from the MLSMR. NIH Chemical Genomics Center [NCGC] NIH Molecular Libraries Probe Centers Network [MLPCN] MLPCN Grant: MH093245 Assay Submitter (PI): Vinay Pathak, National Cancer Institute\nA3F-Vif cells were harvested from T225 flask and resuspended in phenol free OPTI-MEM medium with 5% FBS. Then 5 uL of 140,000 cells/mL resuspended cells was dispensed into each well of low base Aurora COC 1,536-well plates (black walled, clear bottom) using a Multidrop Combi dispenser. After overnight culture at 37 deg C with 5% CO2, a total of 23 nL of compounds at 5 selected concentrations from the NPC or positive control (2 mM stock of MG132) in DMSO was transferred to each well of the assay plate using a pintool (Kalypsys, San Diego, CA), and the plates were further incubated at 37 deg C with 5% CO2 for 24 hours. After that, the plates were measured on Acumen Explorer (TTP Lab Tech). The fluorescence was detected by 488 nm/Ex and […].", "values": [
      {"molecule": "CCOC(=O)C(=Cc1ccc(-n2ccnc2)cc1)C(=O)OCC", "Potency": "12.5 µM (active)"},
      {"molecule": "CCCCCCN1C[C@H](O)[C@@H](n2cc(COC(=O)c3ccccc3)nn2)C[C@@H]1c1ccc(C)cc1", "Potency": "inactive"},
      {"molecule": "COc1ccc(-c2csc(NC(=S)NC(=O)/C=C/c3ccco3)n2)cc1Br", "Potency": "6.27 µM (active)"},
      {"molecule": "Cc1ccc2ccc3cc(C(=O)Nc4ccc(C)c(F)c4)nc3c2[nH]1", "Potency": "18.4 µM (active)"},
      {"molecule": "Cc1sc(-c2cc3c([nH]c2=O)CC(c2ccccc2)CC3=O)nc1-c1ccc(Cl)cc1", "note": "(stereo not given)", "Potency": "8.2 µM (active)"},
      {"molecule": "CCOC(=O)C(C)Oc1cccc2c(=O)n(CC(=O)NCc3ccco3)ccc12", "note": "(stereo not given)", "Potency": "3.14 µM (active)"},
      {"molecule": "CCc1nc(Nc2ccc3nccnc3c2)c2oc3ccccc3c2n1", "Potency": "23.1 µM (active)"},
      {"molecule": "Cc1cc(NC(=O)Nc2nnc(N(C)Cc3ccccc3)s2)ccc1Br", "Potency": "inactive"},
      {"molecule": "COc1cc(/C=C/C(=O)c2ccc3c(c2)OCCO3)cc(Br)c1OCC(=O)N(C)C", "Potency": "14 µM (active)"},
      {"molecule": "CCOC(=O)c1[nH]c(C)c(C(=O)Nc2ccccc2F)c1C", "Potency": "3.14 µM (active)"},
      {"molecule": "Nc1c(C(=O)Nc2ccc(S(=O)(=O)N3CCCC3)cc2)sc2nc3cc4c(cc3cc12)CCC4", "Potency": "14.6 µM (active)"},
      {"molecule": "COc1ccc(S(=O)(=O)Nc2cccc3ccccc23)cc1", "Potency": "10.3 µM (active)"},
      {"molecule": "N#C/C(N=Nc1ccccc1O)=N\\Nc1ccccc1O", "Potency": "5.17 µM (active)"},
      {"molecule": "O=C1C=C(Nc2ccc(Cl)cc2Cl)CC(c2ccco2)C1", "note": "(stereo not given)", "Potency": "4.98 µM (active)"},
      {"molecule": "COc1cc(Cl)c(C)cc1Nc1nc2ccccc2nc1NS(=O)(=O)c1ccccc1", "Potency": "1.46 µM (active)"},
      {"molecule": "Cc1ccc(NC2=C(Cl)C(=O)N(C3CCCCC3)C2=O)cc1", "Potency": "inactive"},
      {"molecule": "C=CCn1cc(/C=C/c2cc[n+](C)cc2)c2ccccc21", "Potency": "0.198 µM (active)"},
      {"molecule": "CC(C)CC(=O)NC(=S)N(Cc1ccccc1)Cc1ccccc1", "Potency": "inactive"},
      {"molecule": "CC(C)n1c(O)c(N=Nc2ccc(Cl)nn2)c2ccccc21", "Potency": "18.4 µM (active)"},
      {"molecule": "CC(=O)c1cccc(-c2ccnc3c2CC(C(=O)NCC2CCOCC2)O3)c1", "note": "(stereo not given)", "Potency": "4.44 µM (active)"},
      {"molecule": "CN(C)c1ccc(/C=C/c2ccnc3c(Cl)cccc23)cc1", "Potency": "9.2 µM (active)"},
      {"molecule": "COCc1cc(C)nc(SCC(=O)Nc2ccc3[nH]c(=O)[nH]c3c2)c1C#N", "Potency": "inactive"},
      {"molecule": "CCCN1C(=O)C(Cc2nc3ccccc3c(=O)n2CC)c2cc(Br)ccc21", "note": "(stereo not given)", "Potency": "inactive"},
      {"molecule": "CCC(=O)Nc1nc2ccc(NC(=O)c3cc(OC)c(OC)c(OC)c3)cc2s1", "Potency": "inactive"},
      {"molecule": "Cc1c(C(=O)C(=O)N2CCCc3ccccc32)c2ccccc2n1C", "Potency": "8.86 µM (active)"},
      {"molecule": "COc1cc(OC)c(/C=C/c2ccc3ccccc3[n+]2C)c(OC)c1", "Potency": "11.6 µM (active)"},
      {"molecule": "COc1ccccc1NC(=O)Cc1ccc(-c2ccccc2)cc1", "Potency": "inactive"},
      {"molecule": "CC(=O)N/N=C/c1cc(C(C)C)cc(/C=N/NC(C)=O)c1O", "Potency": "inactive"},
      {"molecule": "CN(C)/C=N/C1=C(C#N)C(c2cccs2)c2ccc3ccccc3c2O1", "note": "(stereo not given)", "Potency": "4.98 µM (active)"},
      {"molecule": "CC(C)n1cc(NC(=O)c2cc(-c3ccccc3)on2)cn1", "Potency": "3.53 µM (active)"},
      {"molecule": "COc1cc(N2CCCC2)c(OC)cc1/C=C(/C#N)c1ccc(Br)cc1", "Potency": "2.06 µM (active)"},
      {"molecule": "COc1ccc(N=Cc2sc(O)c3ccccc23)cc1", "Potency": "15.8 µM (active)"},
      {"molecule": "CCOC(=O)c1cc2n(c1N)-c1ccccc1C2=O", "Potency": "18.4 µM (active)"},
      {"molecule": "CNC(=S)N/N=C/c1ccc(N2CCOCC2)s1", "Potency": "inactive"},
      {"molecule": "CC(C)CN(CC(C)C)S(=O)(=O)c1ccc(C(=O)Nc2sc3c(c2C(N)=O)CCN(C(C)C)C3)cc1", "Potency": "20.6 µM (active)"},
      {"molecule": "CN(C)c1ccc(/C=C/c2ccnc3ccccc23)cc1O", "Potency": "18.4 µM (active)"},
      {"molecule": "O=[N+]([O-])c1ccccc1SNc1ccccc1", "Potency": "inactive"},
      {"molecule": "C=C(/C=C/c1ccc(N(C)C)cc1)c1nc2ccccc2s1", "Potency": "18.4 µM (active)"},
      {"molecule": "O=C(C[C@@H]1C/C=C/CC[C@H](Cc2ccc(F)cc2)C(=O)OC[C@@H](Cc2ccccc2)NC1=O)N[C@H](CO)Cc1ccccc1", "Potency": "16.4 µM (active)"},
      {"molecule": "CN(C)c1ccc(/C=C/c2ccnc3ccc(-c4ccccc4)cc23)cc1", "Potency": "9.2 µM (active)"},
      {"molecule": "C[C@H]1CN([C@@H](C)CO)C(=O)Cc2cc(NC(=O)CCC(F)(F)F)ccc2O[C@H]1CN(C)S(=O)(=O)c1ccc(F)cc1", "Potency": "12.5 µM (active)"},
      {"molecule": "S=c1[nH]cnc2sc(-c3ccccc3)cc12", "Potency": "inactive"},
      {"molecule": "N#CC(=Cc1ccccn1)c1nc(-c2ccc(Cl)cc2)cs1", "Potency": "12.5 µM (active)"},
      {"molecule": "N#Cc1c(C(F)(F)F)cc(-c2cccs2)nc1SCC(=O)Nc1cccc(C(F)(F)F)c1", "Potency": "20.6 µM (active)"},
      {"molecule": "CC(=Nc1ccccc1)C1=C(O)C(Cc2ccccc2)NC1=O", "note": "(stereo not given)", "Potency": "0.314 µM (active)"},
      {"molecule": "Cc1ccc(CSc2nc(-c3ccc(C(C)(C)C)cc3)nc3cc(=O)[nH]n23)cc1", "Potency": "inactive"},
      {"molecule": "COc1ccccc1N1C(=O)c2cccc3c(C(=O)O)ccc(c23)C1=O", "Potency": "inactive"},
      {"molecule": "COc1ccc2[nH]c3c(c2c1)CCNC3c1ccc([N+](=O)[O-])o1", "note": "(stereo not given)", "Potency": "18.4 µM (active)"},
      {"molecule": "COc1ccc(Cl)cc1NC(=O)CSc1nc2c([nH]c3ccccc32)c(=O)n1-c1ccccc1", "Potency": "25.9 µM (active)"},
      {"molecule": "CN(C)c1ccc(/C=C2\\SC(=S)N(Nc3ncc(C(F)(F)F)cc3Cl)C2=O)cc1", "Potency": "6.51 µM (active)"},
      {"molecule": "Clc1ccc2c(c1)C(C1=NCCN1)c1ccccc1CS2", "note": "(stereo not given)", "Potency": "3.14 µM (active)"},
      {"molecule": "O=C(Nc1nc2ccc(S(=O)(=O)N3CCCC3)cc2s1)C1CCCCC1", "Potency": "4.44 µM (active)"},
      {"molecule": "CC(C)(C)C(=O)c1sc2nc(-c3cccs3)cc(C(F)(F)F)c2c1N", "Potency": "1.84 µM (active)"},
      {"molecule": "CN(C)c1ccc(C2C=C(c3ccccc3)Nc3nnnn32)cc1", "note": "(stereo not given)", "Potency": "16.4 µM (active)"},
      {"molecule": "Cc1ccc(N2C(=O)CS/C2=C(\\C(Cl)=C(Cl)Cl)[N+](=O)[O-])cc1", "Potency": "inactive"},
      {"molecule": "O=C(CSc1n[nH]c(-c2ccccn2)n1)Nc1ccc(Cl)cc1", "Potency": "inactive"},
      {"molecule": "Cc1ccc(C2NC(=O)c3ccccc3N2)s1", "note": "(stereo not given)", "Potency": "17.7 µM (active)"},
      {"molecule": "COc1ccc(OC)c(CNc2nc3ccc(C)cc3n3nnnc23)c1", "Potency": "8.2 µM (active)"},
      {"molecule": "CC(=O)c1cccc(-c2ccnc3c2CC(C(=O)NCc2ccc(F)c(F)c2)O3)c1", "note": "(stereo not given)", "Potency": "3.96 µM (active)"},
      {"molecule": "Cc1cc(C)c(N2C(=O)CC(Sc3ccccc3N)C2=O)c(C)c1", "note": "(stereo not given)", "Potency": "15.8 µM (active)"},
      {"molecule": "Cc1cc([N+](=O)[O-])ccc1-c1ccc(/C=N/NC(=O)c2ccc(Br)o2)o1", "Potency": "20.6 µM (active)"},
      {"molecule": "COc1cccc(N2CCN(Cc3nc4scc(-c5ccccc5)c4c(=O)[nH]3)CC2)c1", "Potency": "9.94 µM (active)"},
      {"molecule": "C/C(=N/N=C(\\C)c1ccccc1O)c1ccccc1O", "Potency": "18.4 µM (active)"},
      {"molecule": "COc1ccc(NC(=O)c2ccc3c(c2)c(C)c(C)n3Cc2ccc(F)cc2)cc1", "Potency": "4.61 µM (active)"},
      {"molecule": "CC(=O)c1ccc2cccc3c2c1N=CN3C", "Potency": "12.5 µM (active)"}
    ]}
  ]
}
